We go through eight compounds from PubChem BioAssay (NCATS).

The target of experiment [1] is Lysosomal acid glucosylceramidase (Homo sapiens) (UniProt P04062). Put plainly: Glucocerebrosidase-p2 (AID 348; in the data active = potency below about 10 µM; note: potency is the fitted concentration of half-maximal effect). Conditions: purified GBA, blue fluorogenic substrate, 40 min. In a few lines:
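Normal human glucocerebrosidase (0.2 nM) with blue fluorogenic substrate (80 uM final) in citrate/phosphate pH 5.9 with 10mM sodium taurocholate, 0.01% tween-20; 40 min RT, NaOH/glycine stop; fluorescence Ex 365/Em 440; AC50 from a titration from 0.6 nM upwards.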

Experiment [2] can be described thus: AP1 Signaling Pathway (AID 357). Note: % is set by controls: 0 for no effect and ±100 for the full control effect. Conditions: ME-180 AP-1-bla reporter, EGF-induced, beta-lactamase ratio, 5 h; at 7.69 µM (top of the series) unless noted. In a few lines: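 ME-180 cells with beta-lactamase reporter under AP-1 response element, stimulated with EC50 EGF; compounds tested in titration series, 5 h at 37 °C. CCF4 substrate added 2.5 h at room temperature; 460/530 nm emission ratio gave %activity and AC50.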

Experiment [3] can be described thus: NFAT Signaling Pathway (AID 444).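 Note: carbachol stimulus at about its EC50 of 1 µM final; % is set by controls: 0 for no effect and ±100 for the full control effect.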 Conditions: Jurkat NFAT-bla M1, carbachol, beta-lactamase ratio, 5 h; at 7.69 µM (top of the series) unless noted. In a few lines: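 Jurkat cells with NFAT-driven β-lactamase reporter and co-expressed M1 receptor, stimulated with carbachol (final 1 uM, ~EC50), compound titration, 5 h at 37 °C. CCF4 loaded 1 h at RT; 460/530 nm ratio gave %activity and AC50.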

The nature of experiment [4]: Stat Signaling Pathway (AID 446).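 Note: ME-180 cervical cancer cells given 40 pM IL-6 alongside compound; SIE-controlled beta-lactamase reporter measured as 460/530 nm FRET emission ratio; % is set by controls: 0 for no effect and ±100 for the full control effect.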 Conditions: ME-180 SIE beta-lactamase reporter, IL-6 stimulated, 5 h; at 7.69 µM (top of the series) unless noted. In a few lines: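 Compound effects on IL-6-induced STAT reporter activity were measured in ME-180 cells. After overnight culture, cells were co-treated with 40 pM IL-6 for 5 hrs before beta-lactamase substrate loading at room temperature.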

Experiment [5] deals with Glucocorticoid receptor (Homo sapiens) (UniProt P04150). In words: GR-GFP Redistribution (AID 450;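 active = compounds whose dose series gives a full or clear partial fitted curve of increased nuclear translocation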; note: potency is the fitted concentration of half-maximal effect). Conditions: U2OS GR-GFP nuclear translocation, laser cytometry, 2 h.
Chain of Glucocorticoid receptor (Homo sapiens) (P04150 whole entry, looked up): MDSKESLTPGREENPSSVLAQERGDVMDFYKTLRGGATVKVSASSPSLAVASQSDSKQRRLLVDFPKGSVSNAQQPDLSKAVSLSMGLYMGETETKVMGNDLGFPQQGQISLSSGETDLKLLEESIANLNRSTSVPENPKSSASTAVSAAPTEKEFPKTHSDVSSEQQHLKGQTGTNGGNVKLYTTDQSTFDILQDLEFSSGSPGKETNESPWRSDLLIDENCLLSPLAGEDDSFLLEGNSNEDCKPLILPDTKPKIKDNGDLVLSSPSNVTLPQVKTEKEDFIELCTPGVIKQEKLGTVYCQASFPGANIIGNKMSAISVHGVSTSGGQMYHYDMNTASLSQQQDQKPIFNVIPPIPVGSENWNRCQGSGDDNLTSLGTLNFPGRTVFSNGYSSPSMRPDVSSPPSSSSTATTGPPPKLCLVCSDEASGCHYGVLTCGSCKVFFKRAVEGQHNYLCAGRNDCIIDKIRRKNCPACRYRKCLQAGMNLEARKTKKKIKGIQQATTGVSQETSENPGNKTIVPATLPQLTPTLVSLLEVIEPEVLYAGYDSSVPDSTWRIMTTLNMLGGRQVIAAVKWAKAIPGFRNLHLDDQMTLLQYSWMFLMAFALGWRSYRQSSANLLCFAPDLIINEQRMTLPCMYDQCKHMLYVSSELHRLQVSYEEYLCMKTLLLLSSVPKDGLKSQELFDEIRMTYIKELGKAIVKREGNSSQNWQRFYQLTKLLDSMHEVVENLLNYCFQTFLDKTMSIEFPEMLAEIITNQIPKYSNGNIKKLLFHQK
Experiment [6] has the same target. In words: GR-EFC Redistribution (AID 451; calls by dose curve; note: potency is the fitted concentration of half-maximal effect). Conditions: CHO-K1 GR-EFC translocation, beta-gal luminescence, 2 h. In a few lines:
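CHO-K1 cells expressing nuclear EA and GR-ED fragments of b-gal; compounds titrated up to 46 uM final, 2 h at 37 C. GR nuclear translocation read as complemented b-gal luminescence after 1 h RT detection.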

Experiment [7] has as its target 3',5'-cyclic-AMP phosphodiesterase 4B (Homo sapiens) (UniProt Q07343). In words: qHTS Assay for Inhibitors of PDE-IV (AID 607; active = well fitted activation curve with a large enough effect in the main read-out, with a control signal flat, not every such curve was filed as active; note: % of control where 0% means no effect). Conditions: HEK293 ACTOne CNG channel cells, membrane potential fluorescence; series mostly up to 22.9 µM. In a few lines: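 ACTOne HEK293 cells carry a modified cAMP-gated CNG channel and express endogenous PDE4; plated 1000 cells/well, compounds up to 22.9 uM final. Membrane-potential dye fluorescence (ex 535/em 590) was read; parental cells received 10 uM forskolin + 100 uM RO 20-1724.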

Experiment [8] concerns the target Mitogen-activated protein kinase 10 (Mus musculus) (UniProt Q61831). Put plainly: JNK3 AlphaScreen Assay (AID 530).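 Note: kinase came from lysate of stimulated human HepG2 cells; signal reports phosphorylation of biotinylated GST-cJun 1-79 at Ser73 with 10 µM ATP; % is set by controls: 0 for no effect and ±100 for the full control effect.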 Conditions: JNK3 lysate, c-Jun phosphorylation; series mostly up to 57.1 µM. In a few lines: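 HepG2 lysate (IL-1b/TNFa pre-activated) + biotin-GST-cJun 1-79 + anti-pSer73 cJun; cpd titration, 15 min RT; ATP 10 uM start; Tris pH 7.6, MgCl2, DTT, vanadate; beads in EDTA buffer; AlphaScreen.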

The target in experiment [9] is Cytochrome P450 1A2 (Homo sapiens) (UniProt P05177). Put plainly: p450-cyp1a2 (AID 410; calls by dose curve; note: potency is the fitted concentration of half-maximal effect;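 for activity change, negative = inhibition: -100% = full effect of reference inhibitor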). Conditions: recombinant CYP1A2, luciferin-ME demethylation, luminescence; series mostly up to 11.4 µM. In a few lines: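 Read-out is luminescence from luciferin produced by CYP1A2 demethylation of Luciferin-ME (100uM, at Km). Detection reagent stopped the 60 min NADPH-dependent reaction; signals were normalized to 57 uM furafylline.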
Chain of Cytochrome P450 1A2 (Homo sapiens) (P05177 whole entry, looked up): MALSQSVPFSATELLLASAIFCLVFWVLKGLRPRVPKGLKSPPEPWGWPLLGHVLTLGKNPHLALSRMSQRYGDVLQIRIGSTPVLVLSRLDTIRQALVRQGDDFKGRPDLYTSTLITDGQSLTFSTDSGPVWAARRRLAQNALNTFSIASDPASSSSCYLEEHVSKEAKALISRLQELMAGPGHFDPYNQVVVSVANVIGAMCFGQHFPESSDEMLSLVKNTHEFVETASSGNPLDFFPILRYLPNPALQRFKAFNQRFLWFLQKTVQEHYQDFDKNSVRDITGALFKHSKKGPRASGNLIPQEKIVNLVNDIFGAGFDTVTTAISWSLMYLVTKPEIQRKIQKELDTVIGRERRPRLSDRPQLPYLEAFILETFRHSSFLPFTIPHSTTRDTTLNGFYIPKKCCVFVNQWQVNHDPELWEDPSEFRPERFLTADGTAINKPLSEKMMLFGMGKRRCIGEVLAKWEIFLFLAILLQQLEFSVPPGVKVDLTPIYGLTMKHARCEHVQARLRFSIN

The target of experiment [10] is Cytochrome P450 2C19 (Homo sapiens) (UniProt P33261). In words: qHTS Assay for Inhibitors and Substrates of Cytochrome P450 2C19 (AID 899; active = well fitted curve in the direction sought with a large enough effect; an effect the other way counts as inactive or inconclusive; note: % is set by controls: 0 for no effect and ±100 for the full control effect; nearly all actives have a fitted effect of over 60% in size). Conditions: recombinant CYP2C19, luciferin-H EGE luminescence; series mostly up to 11.4 µM. In a few lines: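 Luminescent read-out of luciferin formed from Luciferin-H EGE (10uM, equal to KM). Enzyme 5nM in 50mM KPO4; compound added, 10 min at 37C, then NADPH regenerating system for 60 min at 37C. Full inhibition defined by 57uM ketoconazole.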
Chain of Cytochrome P450 2C19 (Homo sapiens) (P33261 whole entry, looked up): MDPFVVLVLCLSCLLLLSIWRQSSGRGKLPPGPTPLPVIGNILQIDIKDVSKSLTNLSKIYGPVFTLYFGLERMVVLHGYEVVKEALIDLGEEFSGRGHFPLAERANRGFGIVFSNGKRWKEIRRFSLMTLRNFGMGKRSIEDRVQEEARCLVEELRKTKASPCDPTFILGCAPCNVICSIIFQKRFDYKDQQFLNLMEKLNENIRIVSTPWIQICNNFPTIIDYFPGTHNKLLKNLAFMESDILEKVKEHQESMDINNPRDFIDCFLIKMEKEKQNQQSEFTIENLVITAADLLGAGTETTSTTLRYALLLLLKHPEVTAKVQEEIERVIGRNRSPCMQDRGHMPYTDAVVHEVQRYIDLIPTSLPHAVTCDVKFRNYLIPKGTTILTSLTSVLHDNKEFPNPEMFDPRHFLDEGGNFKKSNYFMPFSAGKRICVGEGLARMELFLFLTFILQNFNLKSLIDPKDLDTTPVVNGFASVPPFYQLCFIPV
(qHTS replaces the single test concentration by a dilution series.)

Experiment [11] deals with Cytochrome P450 3A4 (Homo sapiens) (UniProt P08684). In words: qHTS Assay for Activators of Cytochrome P450 3A4 (AID 885; active = well fitted curve in the direction sought with a large enough effect; an effect the other way counts as inactive or inconclusive; note: nearly all actives have a fitted effect of over 65% in size). Conditions: recombinant CYP3A4, Luciferin-PPXE luminescence, 60 min; series mostly up to 57.1 µM. In a few lines: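 CYP3A4 activity: Luciferin-PPXE O-dealkylation, 25uM substrate, 200mM KPO4, RT throughout. Read-out is luciferase luminescence; higher values reflect activation.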
Chain of Cytochrome P450 3A4 (Homo sapiens) (P08684 whole entry, looked up): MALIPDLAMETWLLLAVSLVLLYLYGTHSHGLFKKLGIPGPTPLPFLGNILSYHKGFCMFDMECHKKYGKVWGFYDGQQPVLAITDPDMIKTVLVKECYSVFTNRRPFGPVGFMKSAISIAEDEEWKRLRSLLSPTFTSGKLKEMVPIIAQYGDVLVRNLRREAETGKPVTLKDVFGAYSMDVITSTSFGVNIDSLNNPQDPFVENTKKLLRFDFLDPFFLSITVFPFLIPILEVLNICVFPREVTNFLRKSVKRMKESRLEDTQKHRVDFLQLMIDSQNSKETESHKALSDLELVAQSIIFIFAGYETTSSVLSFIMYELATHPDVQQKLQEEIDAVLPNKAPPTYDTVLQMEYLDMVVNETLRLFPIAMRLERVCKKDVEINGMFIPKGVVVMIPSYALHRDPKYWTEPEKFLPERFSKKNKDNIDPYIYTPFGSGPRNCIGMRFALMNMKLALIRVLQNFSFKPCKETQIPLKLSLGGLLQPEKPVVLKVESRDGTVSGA

The target in experiment [12] is Cytochrome P450 2D6 (Homo sapiens) (UniProt P10635). In words: qHTS Assay for Inhibitors and Substrates of Cytochrome P450 2D6 (AID 891; active = well fitted curve in the direction sought with a large enough effect; an effect the other way counts as inactive or inconclusive; note: potency is the fitted concentration of half-maximal effect; nearly all actives have a fitted effect of over 60% in size). Conditions: recombinant CYP2D6, luciferin-ME EGE luminescence; series mostly up to 11.4 µM. In a few lines: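 Luminescent read-out of luciferin formed by 5 nM human CYP2D6 demethylating 30 uM Luciferin-ME EGE (Km level) over 60 min at room temperature after NADPH regeneration addition. Data normalized to full inhibition by 1.43 uM quinidine.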
Chain of Cytochrome P450 2D6 (Homo sapiens) (P10635 whole entry, looked up): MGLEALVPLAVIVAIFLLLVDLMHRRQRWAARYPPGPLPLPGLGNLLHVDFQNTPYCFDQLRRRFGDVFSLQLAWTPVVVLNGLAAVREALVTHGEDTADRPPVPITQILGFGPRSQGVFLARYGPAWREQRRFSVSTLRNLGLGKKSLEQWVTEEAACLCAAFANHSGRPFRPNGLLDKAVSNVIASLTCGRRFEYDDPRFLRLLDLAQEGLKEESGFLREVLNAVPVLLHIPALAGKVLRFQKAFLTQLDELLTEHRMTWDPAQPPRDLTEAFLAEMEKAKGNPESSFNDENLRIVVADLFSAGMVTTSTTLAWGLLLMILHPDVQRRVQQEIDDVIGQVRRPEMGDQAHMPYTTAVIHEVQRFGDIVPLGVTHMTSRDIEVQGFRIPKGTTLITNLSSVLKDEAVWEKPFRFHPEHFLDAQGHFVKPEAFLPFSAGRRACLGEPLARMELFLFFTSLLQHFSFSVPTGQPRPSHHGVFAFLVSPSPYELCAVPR

A short description of experiment [13]: qHTS Assay for Identification of Small Molecule Agonists for Hypoxia Response Element Signaling Pathway (AID 914; active = well fitted activation curve with a large enough effect in the signal ratio, with a control signal flat, not every such curve was filed as active; the % refers to the signal ratio; note: % of control where 0% means no effect). Conditions: ME-180 (cervical carcinoma) HRE-bla reporter, beta-lactamase ratio, CoCl2, 17 h; active compounds read high. In a few lines: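 In Opti-MEM containing 0.5% dialyzed FBS and 10 mM HEPES, ME-180 HRE-bla cells received a compound titration and EC50 CoCl2. They were incubated 17 hours, then CCF4-loaded 2.5 hours at room temperature before ratio reading.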

Molecules are shown by their SMILES. Values without a mark were called inactive. Records with an inconclusive call do not appear. The source made the active and inactive calls. Unless noted, calls come from the whole dose curve; as a rule, active = well fitted curve in either direction with a large enough effect (not every such curve was filed as active); inconclusive = small, poorly fitted or top-dose-only effect, or another doubt; inactive = flat fitted curve, though single readings scatter.

Chain of Lysosomal acid glucosylceramidase (Homo sapiens) (P04062 whole entry, looked up): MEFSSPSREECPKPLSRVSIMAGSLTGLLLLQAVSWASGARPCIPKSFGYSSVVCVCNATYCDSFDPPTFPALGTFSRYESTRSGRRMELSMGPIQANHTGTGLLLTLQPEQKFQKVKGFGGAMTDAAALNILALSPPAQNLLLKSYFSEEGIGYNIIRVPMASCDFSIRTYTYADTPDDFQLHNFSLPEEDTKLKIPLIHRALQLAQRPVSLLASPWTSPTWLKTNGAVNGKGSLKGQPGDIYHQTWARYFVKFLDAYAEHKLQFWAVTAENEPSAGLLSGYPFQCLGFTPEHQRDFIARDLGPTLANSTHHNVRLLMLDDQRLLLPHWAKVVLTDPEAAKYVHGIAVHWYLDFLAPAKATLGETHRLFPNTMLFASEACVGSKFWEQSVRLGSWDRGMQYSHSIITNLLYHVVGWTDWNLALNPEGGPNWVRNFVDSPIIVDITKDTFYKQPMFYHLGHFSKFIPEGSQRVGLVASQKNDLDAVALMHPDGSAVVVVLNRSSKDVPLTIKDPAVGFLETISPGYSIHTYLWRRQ
Chain of 3',5'-cyclic-AMP phosphodiesterase 4B (Homo sapiens) (Q07343 whole entry, looked up): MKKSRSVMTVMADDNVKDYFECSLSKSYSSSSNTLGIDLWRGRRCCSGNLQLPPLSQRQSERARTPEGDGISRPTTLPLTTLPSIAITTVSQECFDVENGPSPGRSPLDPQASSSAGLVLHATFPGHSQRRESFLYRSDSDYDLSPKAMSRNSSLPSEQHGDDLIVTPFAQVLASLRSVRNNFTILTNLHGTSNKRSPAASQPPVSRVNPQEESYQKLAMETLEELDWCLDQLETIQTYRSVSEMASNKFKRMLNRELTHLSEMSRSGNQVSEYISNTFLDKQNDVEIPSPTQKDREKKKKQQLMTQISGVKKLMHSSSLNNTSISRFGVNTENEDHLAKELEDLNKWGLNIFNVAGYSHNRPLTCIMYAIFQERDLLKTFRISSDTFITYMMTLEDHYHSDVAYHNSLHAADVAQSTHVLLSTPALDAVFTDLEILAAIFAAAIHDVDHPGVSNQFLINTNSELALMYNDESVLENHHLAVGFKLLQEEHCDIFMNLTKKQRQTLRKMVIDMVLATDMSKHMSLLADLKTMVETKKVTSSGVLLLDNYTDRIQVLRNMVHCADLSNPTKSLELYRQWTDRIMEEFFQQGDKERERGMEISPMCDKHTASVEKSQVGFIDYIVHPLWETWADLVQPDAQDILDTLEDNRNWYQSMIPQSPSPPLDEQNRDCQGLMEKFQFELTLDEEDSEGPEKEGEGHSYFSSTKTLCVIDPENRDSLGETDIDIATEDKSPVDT

On to `CC(C)[C@@H](Br)C(=O)NCC(=O)O`, for which the Potency was > 11.4 µM in experiment [1], > 46 µM in [5] and > 9.22 µM in experiment [6]. Besides, the figures for the activity change, negative = inhibition in [2] and in [3] were 5.1% and 0.167%, respectively. The activity, negative = inhibition in experiment [4] is 11.3%. Moreover, in [7], the compound was classed as inactive.

Regarding `CSc1ccc2c(c1)c(CCN)c(C)n2Cc1ccccc1Cl`, the Potency in experiment [1] is > 11.4 µM; in [5], > 46 µM; in [6] it was > 9.22 µM. Besides, the activity change, negative = inhibition was 16.6% in experiment [2] and 17.6% in experiment [3]. Also, the activity, negative = inhibition in [4] was -2.31%. In addition, the compound was called inactive in experiment [7].

As to `O=C(O)C(Oc1nc(=S)[nH]c(=S)[nH]1)(c1ccc(Cl)cc1)c1ccc(Cl)cc1`, the figures for the Potency in experiment [1], in experiment [5] and in [6] were > 11.4 µM, > 46 µM and > 9.22 µM, respectively. Moreover, the activity change, negative = inhibition in experiment [2] is 17%; in experiment [3], 0.65%; in experiment [8], 5.45% [at 11.4 µM]. Also, the activity, negative = inhibition in experiment [4] was 3.94%. Besides, in experiment [7], the result was inactive.

Turning to `CN(C)CCCNc1c2c(nc3ccc(Cl)cc13)CCCC2`, the Potency in experiment [1] is > 11.4 µM; in experiment [5], > 46 µM. The activity change, negative = inhibition in experiment [2] is -1.02%; in [3], -26.1%; in experiment [8], 3.7% [at 11.4 µM]. Besides, in [4], the activity, negative = inhibition is 10%. Besides, the result in [7] was inactive.

For the compound `CC(C)(C)c1cc(C#N)cc(Br)c1OP(=O)(Oc1c(Br)cc(C#N)cc1C(C)(C)C)c1ccccc1`, the Potency was > 11.4 µM in experiment [1], > 46 µM in experiment [5] and > 9.22 µM in experiment [6]. Besides, the activity change, negative = inhibition in experiment [2] is 7.55%; in [3] it was -6.35%; in [8], -1.35% [at 11.4 µM]. Besides, the activity, negative = inhibition in experiment [4] is 16.6%. Also, in [7], the call was inactive.

Regarding `COc1ccc(C[C@@H]2C(=O)N[C@H](C)C(=O)N(C)[C@@H]3C(=O)N(C)[C@@H](Cc4ccc(O)c(c4)Oc4ccc(cc4)[C@H]3O)C(=O)N[C@@H](C)C(=O)N[C@H](C)C(=O)N2C)cc1`, the Potency in experiment [1] is > 11.4 µM; in experiment [5], > 46 µM; in experiment [6], > 9.22 µM. Further, the activity change, negative = inhibition is -121% (active) in experiment [2], -133% (active) in experiment [3] and 3.04% [at 11.4 µM] in experiment [8]. In addition, the activity, negative = inhibition in experiment [4] is -105% (active). In addition, the call in experiment [7] was inactive.

Turning to `c1cc(C2N3CCCN2CC3)ccn1` (stereo not drawn), the Potency is > 11.4 µM in experiment [1], 1.26 µM (active) in [9], > 46 µM in [5] and > 9.22 µM in experiment [6]. Further, the figures for the activity change, negative = inhibition in experiment [2] and in [8] were 2.62% and 2.87% [at 11.4 µM], respectively. Further, the activity, negative = inhibition in experiment [4] was 3.03%. In addition, in experiment [7], the result was inactive. The Potency result in experiment [10] is “inactive”.

For `C[C@H](CC(C#N)(c1ccccc1)c1ccccc1)N1CCCCC1`, the figures for the Potency in [1] and in experiment [12] were > 11.4 µM and 2.51 µM (active), respectively. The activity change, negative = inhibition in experiment [2] is 17%; in [9], 7.1% [at 2.29 µM]; in experiment [8], 1.28% [at 11.4 µM]. For the same compound, the activity, negative = inhibition in [4] was 2.01%. For the same compound, the result in [7] was inactive. Moreover, the activity change, positive = activation in experiment [11] is -53% [at 11.4 µM]. In addition, the activation in experiment [13] was 4.33%.
